{"source": "the OligoGym collection"}
{"molecular_target": "SELO", "assay": "pooled miR-30 sensor sort-seq; sequence = guide strand", "conditions": "shRNA"}
{"sequence": "TCGCTGCATAGAAACTCCCGGA", "sensor-assay potency score (higher = more potent)": -0.819}
{"sequence": "TTGAGCTGCAGCTCCCAGCGCT", "sensor-assay potency score (higher = more potent)": -0.647}
{"sequence": "TTCCTCAGCACGTACTTCGGGT", "sensor-assay potency score (higher = more potent)": -0.346}
{"sequence": "TTTCTCTGCACGCTGTCGCTGG", "sensor-assay potency score (higher = more potent)": -0.303}
{"sequence": "AACACGTCGCGCACCACCGTGG", "sensor-assay potency score (higher = more potent)": -0.914}
{"sequence": "ATCTTCTGCAGGTAGTGCCTTT", "sensor-assay potency score (higher = more potent)": -1.13}
{"sequence": "TTGTCGGTGTTGAGCACGCCGT", "sensor-assay potency score (higher = more potent)": -1.37}
{"molecular_target": "SEMA3B", "assay": "pooled miR-30 sensor sort-seq; sequence = guide strand", "conditions": "shRNA"}
{"sequence": "TCTCCGGAGCACAACGTGCTGG", "sensor-assay potency score (higher = more potent)": -0.802}
{"sequence": "TACTTTAGTACAGTCGGCCTGC", "sensor-assay potency score (higher = more potent)": 0.558}
{"sequence": "TACCTTGACAAACTTGGGCTCA", "sensor-assay potency score (higher = more potent)": -0.131}
{"sequence": "TTGGAAGAAATTTGCATGCTGG", "sensor-assay potency score (higher = more potent)": 0.12}
{"sequence": "ATGCTGTACACGCACACCGCAG", "sensor-assay potency score (higher = more potent)": -1.8}
{"sequence": "AACTGGATGACATCGTCTGGGA", "sensor-assay potency score (higher = more potent)": -0.898}
{"sequence": "TAGATTTTGTCGTCGTCTGGGT", "sensor-assay potency score (higher = more potent)": 0.074}
{"sequence": "TCACACTCCAGAAAGGCGCTGC", "sensor-assay potency score (higher = more potent)": 0.144}
{"sequence": "TTGGTGGAACTGAAGGTGCCAA", "sensor-assay potency score (higher = more potent)": -0.717}
{"sequence": "TTGCATGCTGGTGACAGCGGCC", "sensor-assay potency score (higher = more potent)": -0.767}
{"sequence": "TTGTGTTCCAGCAGCGCGGGAC", "sensor-assay potency score (higher = more potent)": -0.691}
{"sequence": "TTCAGGAACGTCGTCCACTTGT", "sensor-assay potency score (higher = more potent)": -0.531}
{"molecular_target": "SEMA5A", "assay": "pooled miR-30 sensor sort-seq; sequence = guide strand", "conditions": "shRNA"}
{"sequence": "TAGAACAGTACCGCATTTCGAT", "sensor-assay potency score (higher = more potent)": -0.368}
{"sequence": "TTGCAGTATCTTTCCTCGCGGT", "sensor-assay potency score (higher = more potent)": -0.492}
{"sequence": "TTATGAAATATTATGGACCTAT", "sensor-assay potency score (higher = more potent)": -0.515}
{"sequence": "TCTTCCAGCAAACAGCTGCTTG", "sensor-assay potency score (higher = more potent)": -1.24}
{"sequence": "ATTAGAGTCAAACACACACGGC", "sensor-assay potency score (higher = more potent)": -0.728}
{"sequence": "ATATCGTTCTTGCACACCCGGG", "sensor-assay potency score (higher = more potent)": -1.15}
{"sequence": "TATCGTTCTTGCACACCCGGGC", "sensor-assay potency score (higher = more potent)": -0.125}
{"sequence": "TTCTTCGCTCTGAACTCCCGTA", "sensor-assay potency score (higher = more potent)": -0.152}
{"sequence": "TTTCGATTCTCTGTCTTCCCAC", "sensor-assay potency score (higher = more potent)": 0.0611}
{"sequence": "TTAGAGTCAAACACACACGGCC", "sensor-assay potency score (higher = more potent)": -0.151}
{"sequence": "ATCTCTTCCAGCAAACAGCTGC", "sensor-assay potency score (higher = more potent)": -0.82}
{"sequence": "TTGAAGACGCACACAGCTGAGG", "sensor-assay potency score (higher = more potent)": -0.713}
{"molecular_target": "SEMA6D", "assay": "pooled miR-30 sensor sort-seq; sequence = guide strand", "conditions": "shRNA"}
{"sequence": "TTTTTTTTGACATTTGTGCAAG", "sensor-assay potency score (higher = more potent)": -0.63}
{"sequence": "TTGGGTGGTAGCTCTTTCCGAC", "sensor-assay potency score (higher = more potent)": -0.271}
{"sequence": "TTTTACATGATCCATAACGCTC", "sensor-assay potency score (higher = more potent)": -0.732}
{"sequence": "TTTCTTTCCTTGAAGCTCCATG", "sensor-assay potency score (higher = more potent)": -0.704}
{"sequence": "TTGAATAGTGATAGTCGACAGT", "sensor-assay potency score (higher = more potent)": -0.481}
{"sequence": "TATGTCTGTAATAGACTGCAGA", "sensor-assay potency score (higher = more potent)": -0.657}
{"sequence": "TAATAGACTGCAGAACATCAAA", "sensor-assay potency score (higher = more potent)": -1.03}
{"sequence": "TTGATTTGTATTATGTCTGTAA", "sensor-assay potency score (higher = more potent)": 0.267}
{"sequence": "TTTAGGAGAATCAATATTCTGT", "sensor-assay potency score (higher = more potent)": -0.109}
